Data from PubChem BioAssay AID1851 (National Center for Advancing Translational Sciences (NCATS), 2009).
Out of some 16,000 compounds screened, about 5,100 (32%) were called active. Another 25% or so got no clear call; they are omitted. The call rests on the fitted dose curve; in most records, active means well fitted curve in the direction sought with a large enough effect; inconclusive means small, poorly fitted or top-dose-only effect, or effect the other way; inactive means no such curve, though single readings can be large or run the other way. The list shows a part of the results.

Target: Cytochrome P450 3A4 (Homo sapiens) (UniProt P08684)
Sequence (P08684 whole entry, looked up): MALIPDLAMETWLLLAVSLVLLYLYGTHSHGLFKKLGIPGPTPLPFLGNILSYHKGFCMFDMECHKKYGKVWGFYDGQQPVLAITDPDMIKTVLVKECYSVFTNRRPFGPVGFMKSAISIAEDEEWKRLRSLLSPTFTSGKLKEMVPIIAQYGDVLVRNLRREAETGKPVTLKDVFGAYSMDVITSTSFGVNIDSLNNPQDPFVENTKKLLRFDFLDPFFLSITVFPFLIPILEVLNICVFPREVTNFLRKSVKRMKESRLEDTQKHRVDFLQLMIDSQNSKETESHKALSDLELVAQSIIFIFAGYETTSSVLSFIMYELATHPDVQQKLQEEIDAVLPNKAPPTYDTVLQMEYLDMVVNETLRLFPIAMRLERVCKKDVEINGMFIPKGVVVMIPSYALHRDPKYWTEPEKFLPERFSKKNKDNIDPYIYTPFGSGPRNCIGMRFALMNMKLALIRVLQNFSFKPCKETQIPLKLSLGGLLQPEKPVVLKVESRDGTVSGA
Experiment: Cytochrome panel assay with activity outcomes
Details: recombinant CYP, pro-luciferin dealkylation, luminescence, p450-cyp3a4; series mostly up to 57.1 µM
On the % scale 0 is the no-effect control and ±100 the full control effect.

activity, negative = inhibition, inactive:
CCc1nc2c(c(SC)nn2-c2ccccc2)c(N)c1C(=O)OC -21.9% [at 11.4 µM]
CCOc1ccccc1NC(=O)C1Cc2ccccc2CN1S(C)(=O)=O (configuration not stated) -25.2% [at 11.4 µM]
N#C[C@@H](N=Nc1ccccc1C(=O)O)C(N)=O -6.32% [at 11.4 µM]
O=C(Nc1cnn(Cc2ccc(Cl)cc2)c1)c1ccc([N+](=O)[O-])cc1 -0.424% [at 2.29 µM]

AC50, inactive:
O=c1c2ccccc2nc2n1CCC2
COc1ccc(OC)c(NC(=O)CC(Cc2ccccc2OC)C(=O)O)c1 (configuration not stated)
N[C@@H](C(=O)O)[C@H](CC(=O)O)c1ccc(Cl)cc1
CCOC(=O)C(NC(C)=O)C(=O)O (configuration not stated)
COCC(=O)N1CCC2(CC1)CCN(C(=O)Nc1cccc(F)c1)CC2
CN(C)c1ncc2ncc(=O)n(C)c2n1
NCc1ccccc1CC(=O)N[C@@H]1C(=O)N2C(C(=O)O)=C(CSc3nnnn3CC(=O)O)CS[C@@H]12
Cc1cccc(C(=O)Nc2nnc(-c3ccc(C(C)(C)C)cc3)s2)c1
O=C1NCC2(CCN(CCc3ccccc3)CC2)O1
Nc1nnc(C(c2ccccc2)c2ccccc2)s1

AC50, active:
Fc1ccc(Nc2ccnc(-c3ccoc3)n2)cc1 7.94 µM
Cc1cccc(NC(=O)NNC(=O)c2cc(-c3ccccc3Cl)nc3ccccc23)c1 3.98 µM
Cc1cccc2sc(NC(=O)C3c4ccccc4Oc4ccccc43)nc12 12.6 µM
CNc1cc(NS(=O)(=O)c2ccc(N)cc2)nc(NC)n1 0.794 µM
CCOc1cc(-c2noc(N)c2C#N)cc(OCC)c1OCC 0.2 µM
O=[N+]([O-])c1cccc(-c2nc(-c3cccs3)c(-c3cccs3)[nH]2)c1 12.6 µM
CCCNC(=O)CSc1nc(-c2cccs2)cc(C(F)(F)F)n1 7.08 µM
O=C(Nc1ccc2c(c1)OCCO2)c1cccc2nc3ccccc3nc12 11.2 µM
O=S(=O)(c1cccc(-c2nnc(-c3ccc(Br)cc3)o2)c1)N1CCCCCC1 3.55 µM
NC(=O)C1(N2CCCCC2)CCN(C(=O)c2cccn3c(=O)c4cc(Cl)ccc4nc23)CC1 11.2 µM
COc1ccc(N(CC(=O)NN=C2CCCC2)S(=O)(=O)c2ccccc2)cc1 2.82 µM
COc1cccc(Cn2c(=O)c(-c3cccs3)nc3cnc(OC)nc32)c1 3.98 µM
COc1ccc(C(=O)N2CCC[C@@]3(CCN(Cc4cc(C(F)(F)F)cc(C(F)(F)F)c4)C3)C2)cc1 3.16 µM
